Each sequence was assayed against HOXB4 (Homo sapiens, UniProt P17483 148-234) (assay: PBM; 200 nM protein, PBS). Settings: dsDNA, one strand shown.
Sequence of HOXB4 (P17483 148-234): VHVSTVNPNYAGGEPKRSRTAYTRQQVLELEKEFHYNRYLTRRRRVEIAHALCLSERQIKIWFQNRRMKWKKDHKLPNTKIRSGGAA

Q: How did the binding signal turn out when CAGCGGAC was run?
A: 7.6 upbm affinity estimate (log intensity, higher = more binding, comparable within an allelic series)

Q: For CCTGGAAG, which binding signal is on record?
A: 7.71 upbm affinity estimate (log intensity, higher = more binding, comparable within an allelic series)

Q: CGGGATGC was tested. Which binding signal did it give?
A: 7.47 upbm affinity estimate (log intensity, higher = more binding, comparable within an allelic series)

Q: With ATCGTTCC as the sequence, how does the binding signal read?
A: 9.81 upbm affinity estimate (log intensity, higher = more binding, comparable within an allelic series)

Q: With GAATGAAC as the sequence, how does the binding signal read?
A: 8.91 upbm affinity estimate (log intensity, higher = more binding, comparable within an allelic series)

Q: For GAACATAA, which binding signal is on record?
A: 10.5 upbm affinity estimate (log intensity, higher = more binding, comparable within an allelic series)

Q: CGCCGTGC was tested. Which binding signal did it give?
A: 7.83 upbm affinity estimate (log intensity, higher = more binding, comparable within an allelic series)

Q: ATAAGCGC was tested. Which binding signal did it give?
A: 9.9 upbm affinity estimate (log intensity, higher = more binding, comparable within an allelic series)

Q: Which binding signal does the source give for CTGGGGGA here?
A: 7.75 upbm affinity estimate (log intensity, higher = more binding, comparable within an allelic series)

Q: Which binding signal does the source give for CCACAGGC here?
A: 7.72 upbm affinity estimate (log intensity, higher = more binding, comparable within an allelic series)

Q: CGGGCTGC was tested. Which binding signal did it give?
A: 7.97 upbm affinity estimate (log intensity, higher = more binding, comparable within an allelic series)

Q: For GCGCGGGA, which binding signal is on record?
A: 7.68 upbm affinity estimate (log intensity, higher = more binding, comparable within an allelic series)

Q: AATCAAGG was tested. Which binding signal did it give?
A: 10.3 upbm affinity estimate (log intensity, higher = more binding, comparable within an allelic series)

Q: AGACCCGA was tested. Which binding signal did it give?
A: 7.82 upbm affinity estimate (log intensity, higher = more binding, comparable within an allelic series)

Q: With CCCGTGCG as the sequence, how does the binding signal read?
A: 7.96 upbm affinity estimate (log intensity, higher = more binding, comparable within an allelic series)

Q: Which binding signal does the source give for CGGGAAAG here?
A: 7.44 upbm affinity estimate (log intensity, higher = more binding, comparable within an allelic series)

Q: How did the binding signal turn out when ACGTGGCG was run?
A: 7.5 upbm affinity estimate (log intensity, higher = more binding, comparable within an allelic series)

Q: CATTTGCG was tested. Which binding signal did it give?
A: 10.6 upbm affinity estimate (log intensity, higher = more binding, comparable within an allelic series)

Q: How did the binding signal turn out when CGGTCACG was run?
A: 7.89 upbm affinity estimate (log intensity, higher = more binding, comparable within an allelic series)

Q: Which binding signal does the source give for AAAATTAC here?
A: 11.3 upbm affinity estimate (log intensity, higher = more binding, comparable within an allelic series)

Q: For CCTGATTA, which binding signal is on record?
A: 11.8 upbm affinity estimate (log intensity, higher = more binding, comparable within an allelic series)

Q: CTCCCGGC was tested. Which binding signal did it give?
A: 7.38 upbm affinity estimate (log intensity, higher = more binding, comparable within an allelic series)

Q: How did the binding signal turn out when ACTAATAA was run?
A: 12 upbm affinity estimate (log intensity, higher = more binding, comparable within an allelic series)

Q: Which binding signal does the source give for CTATTTGA here?
A: 9.99 upbm affinity estimate (log intensity, higher = more binding, comparable within an allelic series)

Q: With ATTGATCC as the sequence, how does the binding signal read?
A: 10.1 upbm affinity estimate (log intensity, higher = more binding, comparable within an allelic series)

Q: For GATCGTTA, which binding signal is on record?
A: 12.3 upbm affinity estimate (log intensity, higher = more binding, comparable within an allelic series)

Q: Which binding signal does the source give for GCTCCCCC here?
A: 7.43 upbm affinity estimate (log intensity, higher = more binding, comparable within an allelic series)

Q: How did the binding signal turn out when CGTCGTTA was run?
A: 10.9 upbm affinity estimate (log intensity, higher = more binding, comparable within an allelic series)

Q: For CACGCCGA, which binding signal is on record?
A: 7.66 upbm affinity estimate (log intensity, higher = more binding, comparable within an allelic series)

Q: CTACCGCC was tested. Which binding signal did it give?
A: 7.59 upbm affinity estimate (log intensity, higher = more binding, comparable within an allelic series)

Q: For ATCTCTTA, which binding signal is on record?
A: 9.96 upbm affinity estimate (log intensity, higher = more binding, comparable within an allelic series)

Q: With CACGAGCC as the sequence, how does the binding signal read?
A: 7.81 upbm affinity estimate (log intensity, higher = more binding, comparable within an allelic series)

Q: With CACGTGGG as the sequence, how does the binding signal read?
A: 7.46 upbm affinity estimate (log intensity, higher = more binding, comparable within an allelic series)

Q: With ACGTAGCA as the sequence, how does the binding signal read?
A: 7.63 upbm affinity estimate (log intensity, higher = more binding, comparable within an allelic series)

Q: For AATAGCCA, which binding signal is on record?
A: 10.2 upbm affinity estimate (log intensity, higher = more binding, comparable within an allelic series)

Q: CCCGAGGA was tested. Which binding signal did it give?
A: 7.28 upbm affinity estimate (log intensity, higher = more binding, comparable within an allelic series)

Q: For CGTGCCGC, which binding signal is on record?
A: 7.33 upbm affinity estimate (log intensity, higher = more binding, comparable within an allelic series)

Q: AGCTTGGA was tested. Which binding signal did it give?
A: 7.7 upbm affinity estimate (log intensity, higher = more binding, comparable within an allelic series)

Q: How did the binding signal turn out when AACCCCCC was run?
A: 7.54 upbm affinity estimate (log intensity, higher = more binding, comparable within an allelic series)

Q: Which binding signal does the source give for CTAGGCAG here?
A: 8.13 upbm affinity estimate (log intensity, higher = more binding, comparable within an allelic series)

Source: article PMC11006913
